# Compound activity from PubChem.
# Abeta rescue: compounds reversing amyloid beta toxicity in yeast; yeast expressing A-beta42, growth rescue, OD600, 48 h; response scale: 0% DMSO, 100% iron-clioquinol control; Potency, µM (series often up to 46.1 µM), hits mostly activators; hit rate 0.063% among 410,000; AID 1347071; also: nearly all actives have a fitted effect of over 55% in size
#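 Growth rescue measured by 600 nm absorbance after 48 h yeast culture at 30 C with compound. Values normalized between DMSO and an equimolar ferric chloride plus clioquinol control.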
# FUS yeast rescue: FUS proteinopathy suppression in yeast | S. cerevisiae FUS-expressing, growth rescue, OD600, 24 h | Potency, µM (titrated, usually from 76.6 µM), actives largely listed as activators | hit rate 0.24% among 390,000;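 also: plate controls were DMSO vehicle for no effect and reference control for full effect; nearly all actives have a fitted effect of over 55% in size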
#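 Toxicity suppression screen in FUS-yeast. Cells induced with 2% galactose, starting OD 0.005, treated 24hr at 30C with compounds at multiple final concentrations; growth by OD600.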
# ERG Ets-DNA blk: ERG Ets/DNA interaction inhibition; Potency, µM (series often up to 76.9 µM), for inactives: at the highest dose FP activity, negative = inhibition, hits mostly inhibitors; hit rate 0.028% among 370,000; P11308; fluorescence polarization, His-ERG Ets domain / labelled DNA; active = well fitted inhibition curve with a large enough effect in the polarisation, with a control signal flat; inconclusive = small, poorly fitted or top-dose-only effect, or effect the other way, or a change in a side signal; inactive = no such curve, though single readings can be large or run the other way; the % refers to the polarisation;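 also: polarization taken with two DNA probes labelled with fluorescein and Texas red; % of control where 0% means no effect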
# Target sequence (P11308 whole entry, looked up, the tested form may be a part): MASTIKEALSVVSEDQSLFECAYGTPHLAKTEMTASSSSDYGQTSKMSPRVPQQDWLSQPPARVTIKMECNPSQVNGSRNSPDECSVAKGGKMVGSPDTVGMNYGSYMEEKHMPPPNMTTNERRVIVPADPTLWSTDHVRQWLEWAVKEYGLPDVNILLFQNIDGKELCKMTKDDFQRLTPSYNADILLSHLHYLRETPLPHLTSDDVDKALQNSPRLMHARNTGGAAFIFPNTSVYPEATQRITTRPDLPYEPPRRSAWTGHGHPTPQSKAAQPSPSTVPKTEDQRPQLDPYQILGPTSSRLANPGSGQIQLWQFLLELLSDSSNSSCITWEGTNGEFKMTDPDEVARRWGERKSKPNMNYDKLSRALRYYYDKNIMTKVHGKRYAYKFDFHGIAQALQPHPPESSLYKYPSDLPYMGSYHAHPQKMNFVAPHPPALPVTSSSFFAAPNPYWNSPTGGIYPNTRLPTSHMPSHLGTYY
#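 His-tagged ERG Ets domain (1 uM in the protein solution; 300mM KCl, 50mM Tris-HCl, 1mM EDTA, 1mM DTT, pH 7.5) received compound, then a probe mix of 5 nM fluorescein-DNA and 100nM Texas-615-DNA. Fluorescence polarization was read for both dyes.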
# TDP-43 yeast inh: TDP-43 toxicity inhibition in yeast. TDP-43 expressing yeast growth rescue, BacTiter-Glo, 24 h. Potency, µM (highest dose often 46.1 µM), for the others: at the highest dose growth rescue (activation), most hits filed as activators. hit rate 1.8% among 410,000; also: % of control where 0% means no effect; nearly all actives have a fitted effect of over 50% in size
#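 Yeast cells expressing TDP-43 under galactose induction are exposed to compounds for 24 hr at 30 deg C. BacTiter-Glo luminescence measures growth, so protective compounds score as activators.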
# aSyn yeast inh: rescues yeast growth from alpha-synuclein toxicity | Potency, µM (highest dose often 46.1 µM), inactives show top-dose growth rescue (activation), most hits filed as activators | Yeast expressing alpha-synuclein, growth rescue, BacTiter-Glo, 24 h | hit rate 0.14% among 370,000; also: % of control where 0% means no effect; nearly all actives have a fitted effect of over 65% in size
#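 Galactose-induced alpha-syn yeast (OD600=0.02, raffinose-pregrown) + pinned cpd, 24 hr, 30 deg C; growth by BacTiter-Glo luminescence. Growth restoration scores as activation.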
# Mito fusion act: inhibitors of mitochondrial division or activators of mitochondrial fusion; Potency, µM (doses to about 46.1 µM), for the others: at the top dose growth rescue (activation), hits mostly activators; S. cerevisiae fusion-defective mutant growth rescue, CellTiterGlo 48 h; AID 485298; hit rate 0.23% among 320,000; also: % of control where 0% means no effect; nearly all actives have a fitted effect of over 45% in size
#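 Temperature-sensitive fusion-defective S. cerevisiae (e.g. fzo1-1, mgm1-5) were grown with compound in YPEG medium (3% ethanol, 3% glycerol) for 48 hours at 37C. Growth rescue was measured as viability by CellTiterGlo luminescence after 10 minutes at ambient.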
# Starred values were filed as active, the others as inactive; i = inactive; u = inconclusive; x = no result shown; [ ] = dose if it differs, or a comment. Shown are actives, neighbours in structure and some others; about 2.2% of the full set was active somewhere. Unless noted, calls follow the shape of the dose curve; as a rule, active = well fitted curve in the direction sought with a large enough effect; inconclusive = small, poorly fitted or top-dose-only effect, or another doubt; inactive = no such curve, though single readings can be large; an effect the other way counts as inactive or inconclusive. Potency is read from the fitted curve at half-maximal effect.
SMILES,Abeta rescue,FUS yeast rescue,ERG Ets-DNA blk,TDP-43 yeast inh,aSyn yeast inh,Mito fusion act
Cc1cc(Nc2cccc(Cl)c2)nc2ccc(NC(=O)c3cncc(Br)c3)cc12,i,31.6µM*,1.0%,22.4µM*,x,x
Nc1ccn(C[C@@H](CO)OCP(=O)(O)O)c(=O)n1,x,i,x,x,x,x
Oc1c(C(c2ccccc2)N2CCC3(CC2)OCCO3)sc2nc(-c3ccco3)nn12 (configuration not stated),i,i,0.0%,12.1%,x,x
COC(=O)[C@]12C[C@H](CC(=O)NCc3ccc(C)o3)C(=O)N(Cc3cccc4ccccc34)C1=C[C@H](C1CCCC1)O[C@@H]2C,x,28.2µM*,x,x,x,x
CC(=O)N1CCN(c2nc(-c3cccs3)nc3ccccc23)CC1,i,i,6.7%,-16.6%,-1.5%,2.8%
CC(C)(C)c1cc(NS(=O)(=O)c2ccc3c(c2)OCCO3)on1,u,i,4.4%,12.6µM*,-2.0%,-5.6%
c1csc(-c2ccc3nncn3c2)c1,i,i,x,6.7%,4.9%,x
COc1ccc(C2=NN3C(C2)c2ccccc2OC32C(=O)N(C)c3ccccc32)cc1 (configuration not stated),i,u,-7.0%,22.4µM*,5.3%,1.9%
C=CCN1[C@H](CO)[C@H](c2ccc(C#CC3(O)CCCC3)cc2)[C@@H]1C#N,x,i,x,x,x,x
O=C(c1ccccc1)n1ccn(-c2ccccc2)c1=S,i,i,0.5%,11.2µM*,-1.0%,17.8%
COc1cccc(C(=O)NCCSCc2c(F)cccc2Cl)c1,i,i,-1.6%,11.2µM*,12.5%,3.3%
Cc1nn(-c2ccccc2)c2c1N(CCCC(=O)NCc1ccc(OC(C)C)cc1)C(=O)CS2,i,i,3.0%,28.2µM*,x,x
Cc1ccccc1NC(=O)/C(C#N)=C/c1ccc(Cl)cc1Cl,i,i,-0.2%,7.2%,x,x
CN(C)c1ccc(CNC(=O)CN2C(=O)CCn3nc(-c4cn(C)c5ccccc45)cc32)cc1,i,i,-1.0%,u,x,x
CC(C)CC1Nc2ncnc(N3CCCCC3)c2N(Cc2ccc(Br)cc2)C1=O (configuration not stated),u,i,3.9%,u,13.7%,22.4µM*
O=C(Nc1ccc(-n2nncc2-c2ccccc2)cc1)c1ccccc1,x,x,x,x,-1.6%,x
CC(=O)Nc1ccc(C(=O)N2c3ccccc3N=C(c3ccc4c(c3)OCO4)C2C(=O)NCc2ccccc2)cc1 (configuration not stated),i,12.6µM*,x,7.4%,-10.7%,x
O=C(CCCn1c(=O)c2cccn2c2ccccc21)NCCc1ccc(Cl)cc1,u,i,7.1%,25.1µM*,x,x
COc1ccc(C(=O)O/N=C(\N)c2ccccn2)cc1,i,i,-14.1%,-0.6%,-52.9%,2.8%
O/N=C/Cc1[nH]c2ccccc2c1-c1ccccc1,i,i,-5.8%,15.8µM*,-6.2%,-8.6%
Cc1cc(F)ccc1NS(=O)(=O)c1c(C)nc2scc(C)n2c1=O,i,i,4.5%,20µM*,-8.4%,-1.7%
COc1ccc(NC(=O)CSc2nc(C)cc(=O)[nH]2)cc1OC,x,i,x,x,x,x
CCc1nc2ccccc2c(C(=O)OC2CCOC2=O)c1C (configuration not stated),i,i,-5.9%,20.8%,6.7%,-2.9%
Cc1nc2ccccc2n1C(=O)c1ccccc1[N+](=O)[O-],i,x,-2.4%,20µM*,-0.9%,7.0%
Cc1ccc(S(=O)(=O)N(CC(O)Cn2c3ccccc3c3ccccc32)c2cccc(C(=O)N(C)C)c2)cc1 (configuration not stated),i,u,u,15.5%,-1.3%,x
Cc1ccccc1OCCn1cc(C=O)c2ccccc21,i,i,3.9%,u,4.2%,-0.4%
COc1ccc(N2CCN(C(=O)c3cc4c(-c5cccc(OC)c5)nn(C)c4s3)CC2)cc1,i,u,2.2%,15.8µM*,0.3%,-5.5%
